High-throughput results as filed in PubChem.
HP1b chromo inh: HP1-beta chromodomain-methylated histone interaction inhibition; P83916; AlphaScreen HP1-beta / biotin-H3K9me3 peptide binding; Potency, µM (series often up to 114 µM), usual class: inhibitors; 390,000 compounds, 0.56% hits; AID 540317; also: nearly all actives have a fitted effect of over 70% in size
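AlphaScreen: HP1-beta (50 nM) preformed 30 min with biotin-H3(1-18)K9me3 peptide (50 nM) in PBS pH 7.4, 0.01% Tween-20. Compound added for 30 min at RT, then streptavidin donor/nickel chelate acceptor beads (10 ug/mL) for 30 min.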
G9a block: G9a (human) methyltransferase inhibition. 350,000 compounds, 8.8% hits. G9a H3K9 monomethylation, AlphaScreen, 2 h. Potency, µM (doses to about 102 µM), usual class: inhibitors; also: nearly all actives have a fitted effect of over 75% in size
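Readings reflect AlphaScreen signal from monomethyl-H3K9 antibody detection. HMT at 20 nM; substrate b-H3K9 500 nM; cofactor SAM 20 uM; 2 h RT reaction; compounds tested as titrations in qHTS with 15 min preincubation.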
JMJD2A Tudor: JMJD2A Tudor domain (human) inhibition. 390,000 compounds, 4.4% hits. Potency, µM (highest dose often 114 µM), usual class: inhibitors. O75164. AlphaScreen JMJD2A-Tudor / H3K4me3 peptide binding; also: nearly all actives have a fitted effect of over 50% in size
Target sequence (O75164 whole entry, looked up, the tested form may be a part): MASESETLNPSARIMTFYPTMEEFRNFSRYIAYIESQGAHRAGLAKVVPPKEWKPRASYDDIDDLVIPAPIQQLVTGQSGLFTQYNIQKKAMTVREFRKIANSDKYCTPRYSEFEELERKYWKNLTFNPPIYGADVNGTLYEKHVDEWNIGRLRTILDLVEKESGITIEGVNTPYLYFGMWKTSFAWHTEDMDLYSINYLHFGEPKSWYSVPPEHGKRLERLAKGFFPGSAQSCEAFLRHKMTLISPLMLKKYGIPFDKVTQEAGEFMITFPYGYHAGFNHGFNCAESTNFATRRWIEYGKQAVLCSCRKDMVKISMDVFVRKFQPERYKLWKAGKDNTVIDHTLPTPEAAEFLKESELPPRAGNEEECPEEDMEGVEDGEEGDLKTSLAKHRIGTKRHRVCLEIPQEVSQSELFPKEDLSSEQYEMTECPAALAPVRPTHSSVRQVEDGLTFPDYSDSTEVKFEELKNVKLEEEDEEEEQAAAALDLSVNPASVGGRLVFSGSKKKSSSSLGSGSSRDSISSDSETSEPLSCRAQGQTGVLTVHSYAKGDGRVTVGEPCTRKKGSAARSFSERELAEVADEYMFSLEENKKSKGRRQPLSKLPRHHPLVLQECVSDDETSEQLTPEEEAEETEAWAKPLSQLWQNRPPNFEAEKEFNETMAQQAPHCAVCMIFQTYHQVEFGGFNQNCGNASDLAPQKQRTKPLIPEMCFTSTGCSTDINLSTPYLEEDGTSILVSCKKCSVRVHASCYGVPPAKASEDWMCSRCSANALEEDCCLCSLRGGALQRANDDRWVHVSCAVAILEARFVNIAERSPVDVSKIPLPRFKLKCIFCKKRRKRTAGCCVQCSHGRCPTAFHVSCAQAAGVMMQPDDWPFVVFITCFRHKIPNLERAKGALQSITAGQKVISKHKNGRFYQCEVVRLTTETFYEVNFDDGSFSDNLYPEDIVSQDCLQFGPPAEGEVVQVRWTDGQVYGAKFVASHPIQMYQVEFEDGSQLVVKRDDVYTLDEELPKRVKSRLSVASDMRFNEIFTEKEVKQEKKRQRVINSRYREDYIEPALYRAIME
BAZ2B block: blocks human BAZ2B; AlphaScreen BAZ2B-H3K14Ac peptide displacement; Potency, µM (series often up to 114 µM), hits mostly inhibitors; 360,000 compounds, 4.4% hits; Q9UIF8; also: nearly all actives have a fitted effect of over 60% in size
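AlphaScreen luminescence quantifies BAZ2B engagement of H3K14Ac peptide; the protein and biotinylated peptide are both at 50 nM final, buffer PBS pH 7.4 with 0.01% Tween-20, all steps at room temperature.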
L3MBTL1 block: blocks human L3MBTL1 | AlphaScreen L3MBTL1–H3K9me1 peptide binding | Potency, µM (series often up to 57.1 µM), actives largely listed as inhibitors | 230,000 compounds, 0.66% hits; also: nearly all actives have a fitted effect of over 60% in size
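Read-out is AlphaScreen signal from streptavidin donor and nickel chelate acceptor beads (10 ug/mL final each) bridging L3MBTL1 (50 nM) and biotinylated K9-monomethylated H3(1-15) peptide (75 nM), after 30 min compound exposure at room temperature.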
Large screens that a line does not name were inactive. This is a sample that favours compounds with a hit; in the whole collection about 11% have one here. Calls follow the shape of the dose curve; as a rule, active = well fitted inhibition curve with a large enough effect; inconclusive = small, poorly fitted or top-dose-only effect; inactive = no such curve, though single readings can be large or run the other way.

COc1ccc(C)cc1NC(=O)/C=C/c1ccc(OC)c(S(=O)(=O)N2CCOCC2)c1	G9a block inconclusive, JMJD2A Tudor inconclusive
O=c1ccc2cc(S(=O)(=O)N3CCN(c4ccccc4F)CC3)ccc2o1	none (no result: L3MBTL1 block)
O=[N+]([O-])c1ccc(S(=O)(=O)NCC(c2cccnc2)N2CCc3ccccc3C2)cc1 (stereo not given)	G9a block 50µM, BAZ2B block inconclusive
COC(=O)c1[nH]c(C)c(/C(O)=C2\C(=O)C(=O)N(CCN(C)C)C2c2ccco2)c1C (stereo not given)	G9a block inconclusive
COc1ccc(N2CCN(S(=O)(=O)c3ccc(C4CCCCC4)cc3)CC2)cc1	none (no result: L3MBTL1 block)
O=S(=O)(c1ccc(-n2cnnn2)cc1)N1CCN(c2cccc(C(F)(F)F)c2)CC1	none (no result: L3MBTL1 block)
CC1Cc2ccccc2N1CC(=O)Nc1cccc(S(N)(=O)=O)c1 (stereo not given)	L3MBTL1 block inconclusive
Cc1cccc(NC(=O)CN2C(=O)N/C(=C\c3ccccc3OCc3ccc(C(=O)O)cc3)C2=O)c1	HP1b chromo inh inconclusive, JMJD2A Tudor inconclusive, BAZ2B block 71µM (no result: L3MBTL1 block)
O=C(NCc1cccnc1)C1CC(c2ccccc2Cl)=NO1 (stereo not given)	none
Cc1ccc(S(=O)(=O)N2CCN(C(=O)COC(=O)CCOc3ccccc3)CC2)c(C)c1	none
Cc1ccc2nc3c(cc2c1)CN(Cc1ccco1)C(=NCC1CCCO1)S3 (stereo not given)	HP1b chromo inh inconclusive, G9a block inconclusive, JMJD2A Tudor 56µM
COc1cccc(/C(O)=C2/C(=O)C(=O)N(Cc3cccnc3)C2c2ccco2)c1 (stereo not given)	G9a block 45µM, JMJD2A Tudor inconclusive
Cc1csc2nc(-c3cccc(NC(=O)c4ccccc4F)c3)cn12	none (no result: L3MBTL1 block)
CCCC(c1nnnn1CS(=O)(=O)c1ccc(C)cc1)N1CCN(C2CCCC2)CC1 (stereo not given)	G9a block 50.1µM, JMJD2A Tudor inconclusive (no result: L3MBTL1 block)
CC(Cc1ccccc1)(NC(=O)CN)c1ccccc1 (stereo not given)	BAZ2B block 79µM (no result: HP1b chromo inh, JMJD2A Tudor, L3MBTL1 block)
Cc1ccc(C2C3=C(CCCC3=O)Nc3[nH]c(=S)[nH]c(=O)c32)cc1 (stereo not given)	JMJD2A Tudor 10µM, BAZ2B block 79µM
O=C(CN1C(=O)COc2ccc(S(=O)(=O)Nc3ccccc3)cc21)Nc1cccc(Cl)c1	none (no result: L3MBTL1 block)
CCSc1ncc(Cl)c(C(=O)Nc2ccc(S(=O)(=O)N(C)c3ccccc3)cc2)n1	none (no result: L3MBTL1 block)
c1ccc(-c2nc3nc4ccccc4nc3n2Cc2ccco2)cc1	G9a block 16µM
CC1CCCCN1S(=O)(=O)c1ccc(C(=O)N2CCOCC2)cc1 (stereo not given)	G9a block 56µM (no result: L3MBTL1 block)
O=C1NC(=S)N/C1=C/c1cccc([N+](=O)[O-])c1O	BAZ2B block inconclusive
CC(=O)Oc1ccccc1/C=C/c1ccc2ccccc2[n+]1C	JMJD2A Tudor inconclusive, BAZ2B block inconclusive (no result: G9a block)
N#Cc1c(Sc2ncc(C(F)(F)F)cc2Cl)nsc1C/C=N\OCc1ccccc1Br	G9a block 20µM, JMJD2A Tudor inconclusive, BAZ2B block 45µM (no result: L3MBTL1 block)
C=C1CCC[C@]2(C)C[C@H]3OC(=O)C(CNCCN(C)C)[C@H]3CC12 (stereo not given in full)	none (no result: L3MBTL1 block)
O/N=C/c1ccc2cccc(OCc3ccccc3)c2n1	G9a block 20µM (no result: L3MBTL1 block)
COc1ccc(OC)c(CCNC(=O)CCCn2c(=O)c3cccn3c3ccccc32)c1	none (no result: L3MBTL1 block)
Cc1ccc(Cc2cnc(NC(=O)c3ccc4c(c3)CC(c3ccccc3)OC4=O)s2)cc1 (stereo not given)	none (no result: L3MBTL1 block)
CCOC(=O)CNc1ccc(C(=O)OCC)cc1[N+](=O)[O-]	none
CC1(C)CC(=O)C2=C(C1)Nc1[nH]c(=S)[nH]c(=O)c1C2c1ccccc1 (stereo not given)	G9a block 11µM, JMJD2A Tudor 45µM
CCOCCCNC(=S)N1CCN(Cc2ccco2)CC1	HP1b chromo inh 40µM, G9a block 10µM, BAZ2B block 35µM
O=c1c2c(-c3ccccc3)csc2ncn1/N=C/c1cccc([N+](=O)[O-])c1O	G9a block 40µM, JMJD2A Tudor 79µM, BAZ2B block 50µM (no result: L3MBTL1 block)
Cc1ccc(S(=O)(=O)CCC(=O)Nc2nc(C(C)(C)C)cs2)cc1	none (no result: L3MBTL1 block)
N#CC1=C2SCN(Cc3ccccc3)CN2C(=O)CC1c1ccc2c(c1)OCO2 (stereo not given)	HP1b chromo inh inconclusive, G9a block inconclusive, JMJD2A Tudor 50µM, BAZ2B block 50µM
COc1ccccc1NC(=O)Cn1cc(S(=O)(=O)Cc2ccccc2)c2ccccc21	G9a block inconclusive (no result: L3MBTL1 block)
Cc1cccc(NC2=NCC(=O)N2Cc2cccs2)c1	G9a block 70.8µM, BAZ2B block inconclusive
Cc1cc(C)c(CSc2ncc(-c3ccc([N+](=O)[O-])cc3)[nH]2)c(C)c1	HP1b chromo inh inconclusive, G9a block inconclusive, JMJD2A Tudor inconclusive, BAZ2B block 10µM
Cc1[nH]n(-c2ccccc2)c(=O)c1C(C[N+](=O)[O-])c1ccc(F)cc1 (stereo not given)	G9a block 45µM, BAZ2B block inconclusive
Cc1ccc([N+](=O)[O-])cc1S(=O)(=O)Nc1ccc(O)c(Sc2ncn[nH]2)c1	none (no result: G9a block, L3MBTL1 block)
Cc1ccc(-n2c(-c3cn(C)nc3C)n[nH]c2=S)cc1	G9a block inconclusive (no result: HP1b chromo inh, JMJD2A Tudor, L3MBTL1 block)
COc1ccc(Cc2n[nH]c(=S)n2Cc2ccccc2)cc1Cl	G9a block 6.3µM, JMJD2A Tudor 56µM, BAZ2B block inconclusive
O=C(Nc1ccc(F)c(Cl)c1)N1CCN2CCCCC2C1 (stereo not given)	BAZ2B block inconclusive (no result: L3MBTL1 block)
O=C(CNCc1ccco1)Nc1ccc(Oc2ccccc2)cc1	G9a block 14.1µM, JMJD2A Tudor 17.8µM, BAZ2B block 50.1µM (no result: L3MBTL1 block)
COC(=O)[C@@]1(Cc2ccc(F)cc2)[C@H]2c3cc(C(=O)N(C)C)n(Cc4ccc(OC(F)(F)F)cc4)c3C[C@H]2CN1C(=O)c1ccccc1	G9a block 50µM (no result: HP1b chromo inh, JMJD2A Tudor)
CC(C)(C)NC(=O)CN1C(=O)/C(=C/c2ccccc2)SC1=S	L3MBTL1 block inconclusive
Fc1ccccc1N1CCN(C2CCN(Cc3c[nH]c4ccccc34)CC2)CC1	none
C=CCOC(=O)C1=C(C)NC(SCC(=O)OCC)=C(C#N)C1c1ccc(O)c(OC)c1 (stereo not given)	G9a block 32µM
Cc1sc(NC(=O)C2CCCO2)c(C#N)c1C (stereo not given)	G9a block inconclusive (no result: L3MBTL1 block)
CCCCNC(=O)C1CCN(Cc2ccc(OCc3ccccc3)c(OC)c2)CC1	G9a block 14µM, JMJD2A Tudor 22µM, BAZ2B block inconclusive
Cc1ccc(S(=O)(=O)N2CCNC(=O)C2)c(C)c1	G9a block 56.2µM
CCCn1nc(C(=O)N(C)CC(=O)Nc2ccc(OCC)c(OCC)c2)c2ccccc2c1=O	none
CCC(CC)NC(=O)/C=C/c1ccccc1Cl	HP1b chromo inh inconclusive, JMJD2A Tudor inconclusive
Cc1ccc(S(=O)(=O)Nc2cccc3cccnc23)c([N+](=O)[O-])c1	JMJD2A Tudor inconclusive, BAZ2B block 45µM (no result: L3MBTL1 block)
CCCN1CCN(C(=S)Nc2ccc([N+](=O)[O-])cc2)CC1	G9a block 28µM
CC(C)(C)c1ccc(C(=O)Nc2ncn[nH]2)cc1	G9a block inconclusive, BAZ2B block inconclusive
CCc1ccccc1NC(=O)CSC1=C(C#N)C(c2ccc(O)c(OC)c2)C2=C(CCCC2=O)N1 (stereo not given)	G9a block 8.9µM
